The text below walks through data of PubChem BioAssay AID588689 (Southern Research Specialized Biocontainment Screening …, 2011).

This assay deals with Genome polyprotein (Dengue virus type 2 (strain 16681-PDK53)) (UniProt P29991). The experiment in a line: Dengue-2 NS5 methyltransferase inhibitors, primary screen, biochemical, confirmation dose response (AID 588689). Conditions: Dengue-2 NS5 methyltransferase capping enzyme assay, at 25 µM, stronger effect = higher value.

The whole screen tested about 340,000 compounds, of which about 1,000 (0.29%) were called active. Rule as the data show it: inconclusive = inhibition above about 29% without an active follow-up result; inactive = below that. The list is a sample of the results. Entries with a potency or affinity are not part of this list.

The term inhibition denotes the drop in the measured response relative to a control, in per cent. With `Cc1nn(C)c(Cl)c1CN1CCCC(CCC(=O)NCc2ccccc2F)C1` (stereo not given), the inhibition was 0% (inactive).

For the compound `CCN1C(=O)[C@@H]2[C@@H](c3ccc(-c4ccc(OC)cc4)c(OC)c3)N3CCCC[C@@]3(C(=O)OC)[C@@H]2C1=O`, the inhibition was 17.5% (inactive).

With `CCN1CCN(C(=O)CCc2nnc(CCc3c[nH]c4ccccc34)o2)[C@@H](C)C1=O`, the inhibition is -13.8% (inactive).

As to `CN(C(=O)CSc1nnc(-c2cccnc2)n1-c1ccccc1F)C1CCS(=O)(=O)C1` (stereo not given), the inhibition was 5.09% (inactive).

In the case of `CC(=O)C1=C(c2ccc(Br)cc2)C(=O)c2ccccc2C1=O`, the inhibition is 35% (inactive).

Regarding `O=C(C1=C(c2ccccc2)C(=O)c2ccccc2C1=O)c1ccccc1`, the inhibition is 3.59% (inactive).

Turning to `Cc1cc(C)cc(NC2=C(N)C(=O)c3ccccc3C2=O)c1`, the inhibition is 13% (inactive).

For the compound `Nc1ccc(NC(=O)c2ccccc2)c2c1C(=O)c1ccccc1C2=O`, the inhibition is 3.24% (inactive).

As for `Nc1ccccc1NC(=O)c1ccccc1`, the inhibition was 3.27% (inactive).

As to `COc1cc(NS(=O)(=O)c2ccc(C)cc2)c2c(c1N)C(=O)c1ccccc1C2=O`, the inhibition is 9.7% (inactive).

For `O=C(NCCc1nc2ccccc2[nH]1)/C(=C/c1ccc2c(c1)OCO2)NC(=O)c1ccc(Cl)cc1Cl`, the inhibition was -5.82% (inactive).

Regarding `CCCCNC(=O)COC(=O)c1c2c(nc3ccccc13)CCC2`, the inhibition was 4.4% (inactive).

As for `Cn1ccnc1C1CCCCN1C(=O)c1cc(COc2ccc(F)cc2F)on1` (stereo not given), the inhibition was 1.47% (inactive).

Consider `CN1CCN(C2=C(Cl)C(=O)N(c3ccc(Cl)cc3)C2=O)CC1`, for which the inhibition was 14.2% (inactive).

On to `Cc1cccc(C)c1N1C(=O)C(Cl)=C(N2CCCC2)C1=O`, for which the inhibition was -10.8% (inactive).

Turning to `O=C1C(Cl)=C(N2CCN(Cc3ccccc3)CC2)C(=O)N1c1ccccc1`, the inhibition is 67.7% (inactive).

Regarding `Cc1ccc(N2C(=O)C(Cl)=C(N3CCCCCC3)C2=O)cc1`, the inhibition was -6.21% (inactive).

As for `CN(C)C1=C(Cl)C(=O)N(c2ccc(Cl)c(Cl)c2)C1=O`, the inhibition was 26.8% (inactive).

As for `O=C1C(Cl)=C(N2CCOCC2)C(=O)N1CCc1ccccc1`, the inhibition is -0.8% (inactive).

With `CC(C)c1ccc(S(=O)(=O)Nc2ccc(N3CCOCC3)cc2)cc1`, the inhibition is -9.76% (inactive).

For the compound `O=C(Nc1cccc(-n2cccn2)c1)C1CCCN(Cc2cc3ccccc3[nH]2)C1` (stereo not given), the inhibition is -16.8% (inactive).

`COc1ccc(N2CCN(C3CCCN(C(=O)CN4CCCC4=O)C3)CC2)cc1` (stereo not given): the inhibition is -4.52% (inactive).

On to `COCCCN1Cc2cccc(C(=O)O)c2C1=O`, for which the inhibition was -4.84% (inactive).

Consider `O=C(CCCc1nc(-c2ccc(Cl)cc2)no1)NCC1CCCO1` (stereo not given), for which the inhibition was 1.63% (inactive).

Regarding `CC1(C)CC(=O)C(C2=NC3(CCCCC3)Cc3ccccc32)=C(O)C1`, the inhibition is 2.33% (inactive).

In the case of `C=C(C1=CCN(S(=O)C(C)(C)C)[C@@H]1CCO)c1ccccc1` (stereo not given in full), the inhibition is 0.33% (inactive). Besides, the inhibition (measured here: pilot screen replicate inhibition) was -2.42%.

For the compound `COc1ccc(/C=C(\C#N)C(=O)Nc2cc(S(=O)(=O)N3CCOCC3)ccc2N2CCCC2)cc1`, the inhibition was -4.53% (inactive).

As for `COc1ccc(-c2nc(-c3ccccn3)no2)cc1`, the inhibition is -2.71% (inactive).

On to `COC(=O)c1ccccc1N(C)S(C)(=O)=O`, for which the inhibition is -6.11% (inactive).

`COc1ccccc1N1CCN(CCNC(=O)Nc2cccc(C)c2C)CC1`: the inhibition is -5.61% (inactive).

Take `Cc1ccccc1NC(=O)c1cccc(N2C(=O)C3CCCCC3C2=O)c1` (stereo not given): the inhibition is -9.97% (inactive).

As for `CN(C1CCCCC1)S(=O)(=O)c1ccc(S(=O)(=O)N2CCN(C(=O)c3ccccc3F)CC2)cc1`, the inhibition is -5.65% (inactive).

Take `Cc1onc(-c2ccccc2)c1C(=O)Nc1ccc(Cl)cn1`: the inhibition is -2.24% (inactive).

Take `Cc1cc(NC(=O)CSCc2nc(-c3cccc(F)c3)oc2C)no1`: the inhibition is 4.17% (inactive).

`COc1ccc(N(CC(=O)NCCSC2CCCCC2)S(=O)(=O)c2ccc(C)cc2)cc1`: the inhibition was -4.51% (inactive).

For `O=C1C(Cl)=C(N2CCCCCC2)C(=O)N1c1ccc(Cl)cc1`, the inhibition is 2.94% (inactive).

Regarding `Cc1ccc(N2C(=O)C(Cl)=C(N3CCOCC3)C2=O)c(C)c1`, the inhibition was 5.79% (inactive).

On to `O=C1C(Cl)=C(N2CCCCCC2)C(=O)N1c1ccccc1`, for which the inhibition was -0.82% (inactive).

Consider `Cc1cccc(N2C(=O)CC(N3CCOCC3)C2=O)c1` (stereo not given), for which the inhibition is 0% (inactive).

`CN1CCN(C2=C(Cl)C(=O)N(c3cccc(Cl)c3)C2=O)CC1`: the inhibition was 12.9% (inactive).

Regarding `CC1CCCN(C2=C(Cl)C(=O)N(c3cccc(Cl)c3)C2=O)C1` (stereo not given), the inhibition was 5.18% (inactive).

`COc1cc(C(=O)C(O)c2ccc(O)c(OC)c2)ccc1O` (stereo not given): the inhibition was 0% (inactive).

On to `CN(Cc1cnn(-c2ccc(F)cc2)c1)Cc1nc(Cc2ccccc2)no1`, for which the inhibition is -8.38% (inactive).

Regarding `COC(=O)c1ccccc1C(=O)N1CCC(CCC(=O)NC2CC2)CC1`, the inhibition is -9.72% (inactive).

Consider `CC(C)NC(=O)CSc1nccc(-c2cccs2)n1`, for which the inhibition was 6.26% (inactive).

Regarding `CC(=O)C1=NN(c2ccccc2)C2(S1)S/C(=C\c1ccccc1)C(=O)N2c1ccccc1` (stereo not given), the inhibition is 3.22% (inactive).

`Cc1ccc(SCCc2cc[n+](CC(=O)c3ccccc3)cc2)cc1`: the inhibition was -23.5% (inactive).

Take `CCOc1ccc(-n2c(SCc3cc(=O)oc4cc(C)ccc34)nnc2-c2cccnc2)cc1`: the inhibition was -5.85% (inactive).

As to `COCC(COS(N)(=O)=O)Cc1ccccc1` (stereo not given), the inhibition is -5.61% (inactive).

In the case of `C/C(=N\NS(=O)(=O)c1ccccc1)c1ccc2c(c1)OCCO2`, the inhibition was -5.78% (inactive).

In the case of `CC(=O)NCCc1nc2cc(NC(=O)c3ccc(F)cc3)ccc2n1C`, the inhibition was 0.65% (inactive).

`COc1ccc(C2=CC(=O)CC(C)(C)C2)cc1OC`: the inhibition was -7.08% (inactive).

On to `CCn1c(CNC(=O)c2ccccc2F)nnc1SCC(=O)Nc1nncs1`, for which the inhibition is -2.93% (inactive).

Take `COC(=O)c1cccc(N2C(=O)C3CC=CCC3C2=O)c1` (stereo not given): the inhibition was -7.22% (inactive).

For the compound `Cc1ccc(N2C(=O)C(Cl)=C(NCCO)C2=O)c(C)c1`, the inhibition is -3.68% (inactive).

For the compound `COC(=O)c1cccc(N2C(=O)c3cccnc3C2=O)c1`, the inhibition is 1.12% (inactive).

As for `O=C1C(Cl)=C(N2CCCC2)C(=O)N1c1ccc(F)cc1`, the inhibition was 10.2% (inactive).

As for `Cc1ccc(N2C(=O)C(Cl)=C(N3CCCCCC3)C2=O)c(C)c1`, the inhibition was -10.4% (inactive).

Turning to `O=C1C(Cl)=C(N2CCCCCC2)C(=O)N1c1ccc(Br)cc1`, the inhibition is 4.71% (inactive).
